These results are taken from PubChem BioAssay (NCATS).

For experiment [1], the target named is Peroxisome proliferator-activated receptor gamma (Homo sapiens) (UniProt P37231). Description: qHTS assay for small molecule antagonists of peroxisome proliferator-activated receptor gamma signaling (AID 588537; active = well fitted inhibition curve with a large enough effect in the signal ratio, with a control signal flat, not every such curve was filed as active; the % refers to the signal ratio;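 note: reporter cells co-stimulated with 50 nM rosiglitazone agonist during compound treatment; % of control where 0% means no effect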). The method in brief: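 Step one: plate 3000 HEK293 UAS-bla cells per well in medium with 1% stripped serum and hold 6-6.5 h at 37 C. Step two: add compound and 50 nM agonist for 16 h. Step three: CCF4 loading, fluorescence read.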

Experiment [2] concerns the target Vitamin D3 receptor (Homo sapiens) (UniProt P11473). Description: qHTS assay for small molecule antagonists of vitamin D receptor signaling (AID 588541; calls by dose curve;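 note: receptor activated by calcitriol during compound treatment; series mostly up to about 77 µM; % is set by controls: 0 for no effect and ±100 for the full control effect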). In short, it runs like this: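 VDR-UAS-bla HEK293T cells in 2% charcoal-stripped FBS were stimulated with 1-alpha,25-dihydroxyvitamin D3 (3 nM final) plus compound for 16 h at 37 C. The beta-lactamase CCF4 readout was normalized to 50 nM agonist and DMSO, and Hill fits gave IC50.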

For experiment [3] the target is unchanged. Description: qHTS assay for small molecule agonists of vitamin D receptor signaling (AID 588543; calls by dose curve;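 note: 0% = DMSO basal and 100% = reference agonist control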). The method in brief: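 Agonist-mode beta-lactamase reporter: HEK293T VDR-UAS-bla cells in charcoal-stripped 2% FBS, compound series 16 h 37 C, CCF4 2 h RT. EC50 from Hill fit, scaled against DMSO and 50 nM calcitriol control.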
In general terms: qHTS replaces the single test concentration by a dilution series.

Experiment [4] in a line: qHTS assay for small molecule agonists of retinoid X receptor alpha signaling (AID 588544; calls by dose curve;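 for activation: 0% = DMSO basal wells and 100% = reference agonist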). The settings on record: HEK293T RXRa-UAS-bla, beta-lactamase reporter, 18 h; 530 nm emission.
Experiment [5] deals with Retinoic acid receptor RXR-alpha (Homo sapiens) (UniProt P19793). Described as above.
For experiment [6], the target named is Thyroid hormone receptor beta (Homo sapiens) (UniProt P10828). Description: qHTS assay for small molecule agonists of thyroid hormone receptor beta signaling (AID 588545; calls by dose curve;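 note: 0% = DMSO only and 100% = 10 nM T3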). In short, it runs like this: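 Stimulation of a TR-driven beta-lactamase reporter was quantified in GripTite HEK 293 cells. Compound series ran for 18 hrs; curves were normalized to T3 and DMSO controls and fitted to yield EC50.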

Experiment [7] is described as follows: qHTS assay for small molecule antagonists of retinoid X receptor alpha signaling (AID 588546; active = well fitted inhibition curve with a large enough effect in the signal ratio, with a control signal flat, not every such curve was filed as active; the % refers to the signal ratio; note: potency is the fitted concentration of half-maximal effect;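 for max response: cells stimulated with 9-cis-retinoic acid as agonist; % is set by controls: 0 for no effect and ±100 for the full control effect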). The settings on record: HEK293T RXRa-UAS-bla, beta-lactamase ratio, antagonist mode; measured here: W530 green channel, cytotoxicity proxy. In short, it runs like this: (§1)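 Beta-lactamase reporter inhibition, read as CCF4 fluorescence ratio (ex 405, em 460/530 nm) after 2 h at RT. HEK293T UAS-bla cells, 2500/well, were stimulated with 9-cis-RA at 500 or 100 nM final alongside test compound for 18 h at 37 C.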

The target of experiment [8] is Retinoic acid receptor RXR-alpha (Homo sapiens) (UniProt P19793). Described as above. Particulars: HEK293T RXRa-UAS-bla, beta-lactamase ratio, antagonist mode. The method in brief: as §1
The nature of experiment [9]: qHTS assay for small molecule activators of the p53 signaling pathway (AID 651743; active = well fitted activation curve with a large enough effect in the signal ratio, not every such curve was filed as active; the % refers to the signal ratio; note: series mostly up to about 92 µM; % of control where 0% means no effect). Particulars: HCT-116 p53RE-bla, beta-lactamase FRET ratio, 16 h; activation: stronger effect = higher value. In short, it runs like this: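 HCT-116 p53RE-bla, 4,000 cells/well; 5 h settle; cpd/DMSO 16 h, 37 C; LiveBLAzer B/G 2 h RT; fluorescence intensity.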
The nature of experiment [10]: qHTS assay for small molecule activators of the nuclear factor-kappa B (NF-kB) signaling pathway (AID 651749; active = well fitted activation curve with a large enough effect in the signal ratio; the % refers to the signal ratio; note: potency is the fitted concentration of half-maximal effect; for activation: series mostly up to about 77 µM; % of control where 0% means no effect). The settings on record: NF-kB-bla ME-180 cells, beta-lactamase FRET ratio, 16 h; activation: stronger effect = higher value. The method in brief: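 Incubation lasted 16 hr at 37C in 5% CO2 after 23 nL compound addition to ME-180 NF-kB-bla cells. Activation appears as beta-lactamase-mediated FRET loss.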

Experiment [11] can be described thus: qHTS assay for environmental chemicals that activate the Aryl hydrocarbon Receptor (AhR) signaling pathway (AID 651777). Note: % of control where 0% means no effect; nearly all actives have a fitted effect of over 15% in size. Particulars: 1A2-DRE human hepatoma cells, luciferase, 24 h; activation: stronger effect = higher value. In short, it runs like this: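 Induction of CYP1A2 transcription through AhR is detected by luciferase in 1A2-DRE hepatoma cells. Compounds or DMSO act for 24 hr at 37 C before a 30 min One-Glo step at room temperature.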

Experiment [12] deals with Peroxisome proliferator-activated receptor alpha (Homo sapiens) (UniProt Q07869). Description: qHTS assay for small molecule agonists of the peroxisome proliferator-activated receptor alpha (PPARalpha) signaling pathway (AID 651778). Note: % of control where 0% means no effect. Particulars: PathHunter PPARalpha complementation, chemiluminescence, 6 h; max response: stronger effect = higher value. The method in brief:
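Enzyme-fragment complementation assay in which ligand-bound PPARalpha translocates and forms an active enzyme that generates chemiluminescence. Cells were plated overnight, exposed to compound for 6 hr at 37 C, and then given detection reagent for 60 min at room temperature.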

Experiment [13] in a line: qHTS assay for small molecule agonists of the antioxidant response element (ARE) signaling pathway measured by Nrf2-dependant transcriptional activity (AID 720636; active = well fitted curve in the direction sought with a large enough effect in the repeat runs; an effect the other way counts as inactive or inconclusive;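 note: HepG2 cells with an ARE-driven luciferase reporter; % of control where 0% means no effect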). In short, it runs like this:
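We exposed ARE-luc HepG2 cells, seeded in assay medium with 1% dialyzed FBS and allowed 6 hr to adhere, to test compounds overnight (16 hr, 37 C) before measuring luciferase with ONE-Glo.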

Experiment [14] is described as follows: qHTS assay for small molecule agonists of the antioxidant response element (ARE) signaling pathway measured by Nrf2-dependant transcriptional activity - cell viability counter screen (AID 720653; active = well fitted curve in the direction sought with a large enough effect in the repeat runs; an effect the other way counts as inactive or inconclusive; note: % is set by controls: 0 for no effect and ±100 for the full control effect). Particulars: ARE-bla HepG2 viability, CellTiter-Glo ATP luminescence, 16 h; max response: stronger effect = lower value. In short, it runs like this:
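ARE-bla HepG2 cells treated with compounds for 16 h at 37C; this counter screen measures viability as intracellular ATP by CellTiter-Glo luminescence after 30 min at room temperature.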

Experiment [15] can be described thus: qHTS assay for cell viability of HEK293 cells (AID 743288). Note: % is set by controls: 0 for no effect and ±100 for the full control effect; nearly all actives have a fitted effect of over 50% in size. Particulars: ATP luminescence (CellTiter-Glo), 18 h; max response: stronger effect = lower value. In short, it runs like this:
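Total intracellular ATP, measured with a luciferase-coupled reagent, indicates the number of viable HEK293 cells. Exposure to test chemicals lasts 18 h at 37 C in 1,536-well format at 2,000 cells/well.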

Experiment [16] can be described thus: qHTS assay for cell viability of the p53RE-bla HCT-116 cell line (AID 743292). Note: % is set by controls: 0 for no effect and ±100 for the full control effect; nearly all actives have a fitted effect of over 55% in size. In short, it runs like this: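 In this qHTS counter-screen, metabolically competent p53RE-bla HCT-116 cells were counted via their ATP content. Compounds were applied for 16 h at 37 C and luciferase-coupled luminescence was measured.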
Experiment [17] concerns the target Nuclear receptor subfamily 1 group I member 2 (Rattus norvegicus) (UniProt Q9R1A7). Description: qHTS assay for small molecule activators of the rat pregnane X receptor (rPXR) signaling pathway (AID 651751; call rule not given here; note: 0% is about no effect). Particulars: rPXR reporter cells, luciferase (One-Glo), 24 h.
Experiment [18] is described as follows: qHTS assay for small molecule activators of the human pregnane X receptor (PXR) signaling pathway (AID 720659; call rule not given here; note: 0% is about no effect).
A short description of experiment [19]: qHTS assay for small molecule antagonists of peroxisome proliferator-activated receptor delta signaling (AID 588535).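 Note: cells co-treated with a PPAR-delta agonist as stimulator during compound exposure.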 Particulars: HEK293T PPARd-UAS-bla, beta-lactamase FRET ratio, 18 h; 460 nm channel. The method in brief:
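Cells were seeded at 4000 per well in assay medium containing 2% charcoal/dextran FBS and held 5 hrs at 37 C. Compounds were then added for 18 hrs. CCF4 substrate was applied for 2 hrs at room temperature before fluorescence reading.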

Experiment [20] addresses Peroxisome proliferator-activated receptor gamma (Homo sapiens) (UniProt P37231). Description: qHTS assay for small molecule agonists of peroxisome proliferator-activated receptor gamma signaling (AID 588536; active = well fitted curve in the direction sought with a large enough effect in the signal ratio, with a control signal flat, not every such curve was filed as active; the % refers to the signal ratio;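 note: 0% = DMSO basal wells and 100% = rosiglitazone at 2 µM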). The method in brief:
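GeneBLAzer PPAR-gamma-UAS-bla HEK293 cells in 1% charcoal/dextran-treated FBS medium were treated 16 h at 37 C with compounds. Beta-lactamase activity was read by CCF4 ratio (460/530 nm). Response was normalized to 2 uM rosiglitazone (100%) and DMSO, then Hill-fitted for EC50 and efficacy.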

Each structure is given as a SMILES string. Results filed as inconclusive are left out. The source made the active and inactive calls. Unless noted, calls come from the whole dose curve; as a rule, active = well fitted curve in the direction sought with a large enough effect; inconclusive = small, poorly fitted or top-dose-only effect, or another doubt; inactive = no such curve, though single readings can be large; an effect the other way counts as inactive or inconclusive.

Chain of Peroxisome proliferator-activated receptor alpha (Homo sapiens) (Q07869 whole entry, looked up, the tested form may be a part): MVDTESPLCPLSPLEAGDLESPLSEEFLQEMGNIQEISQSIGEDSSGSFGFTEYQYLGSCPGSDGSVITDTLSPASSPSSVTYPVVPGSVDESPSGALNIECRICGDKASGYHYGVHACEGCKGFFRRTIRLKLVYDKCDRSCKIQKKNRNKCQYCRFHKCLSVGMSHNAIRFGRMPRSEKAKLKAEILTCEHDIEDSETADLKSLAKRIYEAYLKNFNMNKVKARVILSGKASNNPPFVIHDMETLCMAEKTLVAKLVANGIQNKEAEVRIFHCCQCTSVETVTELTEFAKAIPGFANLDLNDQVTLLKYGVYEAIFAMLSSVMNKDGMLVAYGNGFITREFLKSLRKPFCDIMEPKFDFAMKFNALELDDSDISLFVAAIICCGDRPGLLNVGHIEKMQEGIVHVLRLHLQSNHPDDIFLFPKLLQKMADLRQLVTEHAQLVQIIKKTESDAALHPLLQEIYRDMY
Chain of Vitamin D3 receptor (Homo sapiens) (P11473 whole entry, looked up): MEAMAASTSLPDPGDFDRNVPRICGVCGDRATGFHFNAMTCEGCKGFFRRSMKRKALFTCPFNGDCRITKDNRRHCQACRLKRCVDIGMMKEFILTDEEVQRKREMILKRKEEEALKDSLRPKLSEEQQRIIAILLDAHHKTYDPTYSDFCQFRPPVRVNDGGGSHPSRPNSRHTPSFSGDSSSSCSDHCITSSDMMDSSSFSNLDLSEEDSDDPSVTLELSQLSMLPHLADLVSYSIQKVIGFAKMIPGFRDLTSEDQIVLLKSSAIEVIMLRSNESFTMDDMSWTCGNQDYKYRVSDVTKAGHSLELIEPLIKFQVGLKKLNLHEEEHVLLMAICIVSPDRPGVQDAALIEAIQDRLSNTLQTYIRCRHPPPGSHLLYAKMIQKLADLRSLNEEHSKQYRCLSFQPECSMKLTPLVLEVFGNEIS
Chain of Retinoic acid receptor RXR-alpha (Homo sapiens) (P19793 whole entry, looked up): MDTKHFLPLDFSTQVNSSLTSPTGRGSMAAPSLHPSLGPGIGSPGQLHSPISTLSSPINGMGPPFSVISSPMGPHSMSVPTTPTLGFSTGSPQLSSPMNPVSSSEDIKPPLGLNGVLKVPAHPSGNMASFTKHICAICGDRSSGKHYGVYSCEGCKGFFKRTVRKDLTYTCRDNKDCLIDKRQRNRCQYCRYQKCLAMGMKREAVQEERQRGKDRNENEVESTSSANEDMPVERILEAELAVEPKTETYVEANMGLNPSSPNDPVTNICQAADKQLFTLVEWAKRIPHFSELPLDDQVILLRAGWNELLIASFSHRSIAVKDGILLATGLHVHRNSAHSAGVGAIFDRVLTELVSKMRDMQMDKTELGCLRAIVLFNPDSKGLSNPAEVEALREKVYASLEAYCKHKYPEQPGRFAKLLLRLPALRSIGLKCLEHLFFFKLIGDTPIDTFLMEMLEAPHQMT
Chain of Peroxisome proliferator-activated receptor gamma (Homo sapiens) (P37231 whole entry, looked up): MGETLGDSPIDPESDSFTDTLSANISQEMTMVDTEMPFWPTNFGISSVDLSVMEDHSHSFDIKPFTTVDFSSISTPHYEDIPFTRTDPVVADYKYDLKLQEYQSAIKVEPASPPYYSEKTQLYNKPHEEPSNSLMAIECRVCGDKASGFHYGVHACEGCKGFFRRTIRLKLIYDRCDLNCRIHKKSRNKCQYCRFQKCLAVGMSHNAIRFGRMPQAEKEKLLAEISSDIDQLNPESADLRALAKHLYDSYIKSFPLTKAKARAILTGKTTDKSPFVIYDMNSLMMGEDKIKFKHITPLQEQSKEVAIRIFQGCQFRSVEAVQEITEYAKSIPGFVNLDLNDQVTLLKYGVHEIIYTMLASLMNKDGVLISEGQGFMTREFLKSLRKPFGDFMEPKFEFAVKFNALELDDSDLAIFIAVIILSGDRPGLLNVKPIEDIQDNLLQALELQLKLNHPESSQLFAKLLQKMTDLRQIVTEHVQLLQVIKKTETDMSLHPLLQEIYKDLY
Chain of Thyroid hormone receptor beta (Homo sapiens) (P10828 whole entry, looked up): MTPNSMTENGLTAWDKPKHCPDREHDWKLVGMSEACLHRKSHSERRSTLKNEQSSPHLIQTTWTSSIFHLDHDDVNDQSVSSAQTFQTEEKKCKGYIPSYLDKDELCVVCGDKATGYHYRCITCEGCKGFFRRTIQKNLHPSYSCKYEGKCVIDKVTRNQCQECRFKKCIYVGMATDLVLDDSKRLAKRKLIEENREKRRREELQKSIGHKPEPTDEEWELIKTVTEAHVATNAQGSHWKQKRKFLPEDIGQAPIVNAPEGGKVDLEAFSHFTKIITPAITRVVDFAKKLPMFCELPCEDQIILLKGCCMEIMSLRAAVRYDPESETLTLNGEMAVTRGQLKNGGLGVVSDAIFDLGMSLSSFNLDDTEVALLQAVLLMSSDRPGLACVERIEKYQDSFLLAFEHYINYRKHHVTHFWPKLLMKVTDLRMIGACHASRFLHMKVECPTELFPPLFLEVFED
Chain of Nuclear receptor subfamily 1 group I member 2 (Rattus norvegicus) (Q9R1A7 whole entry, looked up): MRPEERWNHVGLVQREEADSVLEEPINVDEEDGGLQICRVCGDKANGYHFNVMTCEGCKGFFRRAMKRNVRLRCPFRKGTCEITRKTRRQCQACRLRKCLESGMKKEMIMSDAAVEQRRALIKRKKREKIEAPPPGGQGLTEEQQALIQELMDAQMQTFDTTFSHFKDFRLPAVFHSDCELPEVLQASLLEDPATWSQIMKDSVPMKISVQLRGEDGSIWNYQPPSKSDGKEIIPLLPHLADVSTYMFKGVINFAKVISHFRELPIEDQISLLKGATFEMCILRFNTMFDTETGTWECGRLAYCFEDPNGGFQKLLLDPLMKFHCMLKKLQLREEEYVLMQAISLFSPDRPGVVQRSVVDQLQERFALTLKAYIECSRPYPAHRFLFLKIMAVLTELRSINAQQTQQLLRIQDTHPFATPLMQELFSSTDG

Take `Fc1ccc(Br)cc1`: the Potency result in experiment [1], in [2], in [5], in experiment [6], in experiment [13] and in [16] was “inactive” throughout. The call in experiment [3] and in experiment [18] was inactive. The max response in experiment [4] is 4.76%; in [7] it was -8.4%; in [8], 4.33% (inactive); in [12], -2.75% (inactive); in experiment [14], -9.66% (inactive); in [15] it was -0.046% (inactive). Moreover, in experiment [17], the max response is -1.72% (inactive). Further, the activation is -1.54% (inactive) in [9], 1.17% (inactive) in [10] and 2.85% (inactive) in experiment [11].
In the case of `O=S(c1ccc(Cl)cc1)c1cc(Cl)c(Cl)cc1Cl` (stereo not drawn), the max response in experiment [19] was 14.8%; in experiment [12], -1.31% (inactive); in experiment [14], -25.7% (inactive); in experiment [15], -14.5% (inactive). The result in experiment [3] was inactive. Moreover, the Potency result in experiment [6], in experiment [13] and in experiment [16] was “inactive” in each case. In addition, the activation in experiment [9] was 3.87% (inactive); in experiment [11], 0.902% (inactive). In experiment [10], the Potency was 7.94 µM (active).
`CCCCCCCCCC[N+](C)(C)Cc1ccccc1`: the compound was called inactive in experiment [20] and in experiment [18]. Moreover, the Potency entry in experiment [1], in experiment [2] and in experiment [6] was “inactive” each time. In addition, the max response in experiment [7] is 16%; in experiment [12], 7.43% (inactive); in [14], -23% (inactive); in experiment [15], -27.5% (inactive); in experiment [17] it was -4.11% (inactive). Also, the Potency in [8] is 35.5 µM (active). The activation is 6.02% (inactive) in experiment [9], 4.29% (inactive) in experiment [10] and 0.379% (inactive) in [11].
As for `C[C@]12CCC(=O)C=C1CC[C@@H]1[C@@H]2[C@@H](O)C[C@]2(C=O)[C@@H](C(=O)CO)CC[C@@H]12`, the result in experiment [20], in [3] and in experiment [18] was inactive. In addition, the Potency entry in experiment [1], in experiment [5], in experiment [13] and in experiment [16] was “inactive” each time. The max response in experiment [4] is 19.7%; in [7], -18.8%; in experiment [8], 1.07% (inactive); in experiment [12] it was 0.506% (inactive); in [14] it was -8.31% (inactive); in experiment [15] it was -8.63% (inactive). Further, the max response in experiment [17] is -0.971% (inactive). Moreover, the values for the activation in experiment [9], in experiment [10] and in [11] were -0.611% (inactive), -3.08% (inactive) and -0.37% (inactive), respectively.
Consider `O=C(O)CN(CCO)CCN(CC(=O)O)CC(=O)O`, for which the max response in experiment [19] was 6.54%; in experiment [4], -15.4%; in [7], -2.45%; in [8] it was -2.39% (inactive); in [14], -1.05% (inactive); in experiment [15], -11.1% (inactive). Moreover, the max response in experiment [17] is 1.3% (inactive). The result in experiment [20], in experiment [3] and in experiment [18] was inactive. The Potency result in experiment [1], in experiment [2], in experiment [5], in experiment [6], in experiment [13] and in [16] was “inactive” in each case. The activation in experiment [10] was -1.52% (inactive); in [11] it was -0.73% (inactive).
Turning to `O=C(O)c1cccc(C(=O)O)c1`, the max response in experiment [19] is -2.92%; in experiment [4], -13%; in [7], -5.27%; in [8] it was -3.25% (inactive); in [14] it was -9.16% (inactive); in experiment [15], -0.837% (inactive). The max response in [17] is 0.205% (inactive). Further, the compound was called inactive in [20] and in experiment [18]. The Potency entry in experiment [1], in experiment [6] and in experiment [16] was “inactive” throughout. For the same compound, the activation in experiment [11] was -2.6% (inactive).
As for `CC(C)OB(OC(C)C)OC(C)C`, the compound was called inactive in [20], in experiment [3] and in experiment [18]. The Potency result in experiment [1], in experiment [2], in [13] and in [16] was “inactive” in each case. Also, the max response in experiment [4] is -15.5%; in [7] it was -7.32%; in experiment [8] it was 0.387% (inactive); in experiment [12] it was -0.0686% (inactive); in experiment [14], -7.65% (inactive); in [15] it was -7.12% (inactive). Also, the max response in experiment [17] is 0.348% (inactive). The activation in experiment [9] is 0.574% (inactive); in experiment [10], 1.02% (inactive); in [11], 9.09% (inactive).
